# According to ChEMBL document CHEMBL1157539, “Thousands of chemical starting points for antimalarial lead identification” (Nature, 2010):
# Test system: Plasmodium falciparum
# Test: GSK_TCMDC: Inhibition of Plasmodium falciparum 3D7 in whole red blood cells, using parasite LDH activity as an index of growth. Test compounds present at 2uM
# Format: functional
row,SMILES,Inhibition [%]
1,O=S(=O)(Nc1ccc(CCN2CCCCC2CCN2CCCC2)cc1)c1ccc(-c2ccccc2)cc1 (configuration not stated),98
2,Cc1ccc(/C=C/C(=O)NCCCCCN2CCN(C(=O)Nc3ccc(Cl)c(C(F)(F)F)c3)CC2)cc1,93
3,CN1CCCN(Cc2ccc(-c3cccc(NC(=O)c4cccc(Cl)c4)c3)cc2)CC1.O=C(O)C(F)(F)F,100
4,COc1cc(NC(=O)Nc2ccc(Br)cc2C(=O)Nc2ccc(Br)cc2)cc(OC)c1OC,99
5,CN(CCCCN)Cc1ccc(-c2ccc(Cl)cc2)cc1,97
6,CCOc1ccccc1CNc1nccc(NCCc2cn(C)c3ccccc23)n1,98
7,Cc1oc(-c2cccc(Oc3ccccc3)c2)nc1CN(Cc1cnn(C)c1)C(C)C,89
8,CC(Oc1ccc(Cl)cc1)C(=O)Nc1cc(C(F)(F)F)ccc1-n1cncn1 (configuration not stated),99
9,COc1ccc2nccc([C@@H](O)CN3CCC(NC(=O)/C=C/c4ccc5[nH]c(=O)ccc5c4)CC3)c2c1,96
10,Oc1ccc(Nc2nc(NCc3ccccc3)c3ccccc3n2)cc1,100
11,Fc1ccc2[nH]c(-c3ccc(-c4ccc(CN5CCN(c6ccncc6)CC5)cc4)cc3)nc2c1.O=C(O)C(F)(F)F,100
12,O=C(NCCCCN1CC=C(c2ccc3c(c2OCC2CC2)CCCC3)CC1)c1ccc(-c2ccc(C(F)(F)F)cc2)cc1,93

# Test system: Plasmodium falciparum
# Test: GSK_TCMDC: Inhibition of Plasmodium falciparum Dd2 in whole red blood cells, using parasite LDH activity as an index of growth. Test compounds present at 2uM
# Format: functional
row,SMILES,Inhibition [%]
1,Cc1cc(NC(=O)c2cc(S(=O)(=O)N3CCCCC3)ccc2C)no1,29
2,COc1ccc2nccc([C@@H](O)CN3CCC(NC(=O)C(=Cc4ccc(Cl)cc4Cl)c4ccc(-c5ccccc5)cc4)CC3)c2c1,98
3,Cc1ccc(-c2csc(C)n2)c(C)c1,0
4,O=C(c1ccc(Cl)cc1)N1CCCC(C(=O)N(Cc2nnc(-c3ccccc3Cl)o2)C2CC2)C1 (configuration not stated),96
5,CN(C)S(=O)(=O)c1ccc(Nc2nc(NCCC3C=NC=N3)nc3cc[nH]c(=O)c23)cc1 (configuration not stated),63
6,Brc1cc(Br)c2c(c1)C(NCCCNC1CCNc3c(Br)cc(Br)cc31)CCN2 (configuration not stated),25
7,CCc1sc(N2CCN(C)CC2)nc1C(=O)NCCc1ccc(Cl)c(Cl)c1.O=C(O)C(F)(F)F,49
8,COc1cc2c(cc1O)[C@@H]1[C@H](O)[C@@H](O)C=C3CCN(C2)[C@H]31 [PSEUDOLYCORINE],31
9,COc1cc(Cc2cnc(N)nc2N)c2ccsc2c1OC.Cl,4
10,CN1CCN(c2ccnc3cc4c(cc23)N(Cc2ccccc2)CC4)CC1,27
11,Cc1ccc2nc(-c3ccc(C(=O)NC4CCN(Cc5ccccc5)CC4)s3)[nH]c2c1,83
12,CC(C)CCn1c(Sc2ccc(C#N)c([N+](=O)[O-])c2)nnc1-c1cccc(Cl)c1,82
13,Cc1cc(NCCC(=O)NCCOc2ccccc2)nc(NCCOc2ccccc2)n1.O=C(O)C(F)(F)F,20
14,Br.CC1(C)NC(N)=NC(=N)N1OCCSCCON1C(=N)N=C(N)NC1(C)C,81
15,COc1cccc2c(Nc3ccccc3C)nc(Nc3ccccc3C)nc12,36
16,CC(C)N1CCC(N(Cc2ccc(-c3ccc(C(F)(F)F)cc3)cc2)C(=O)Cn2c(CCc3cccc(F)c3F)cc(=O)c3ccccc32)CC1.O=C(O)C(O)C(O)C(=O)O,73
17,COc1ccc2nccc([C@@H](O)CN3CCC(NC(=O)Cc4ccc(Br)c5ccccc45)CC3)c2c1,40
18,Cl.O=c1cc(NCCCNCc2ccc(Cl)c(Cl)c2)[nH]c2ccc(Oc3ccccc3)cc12,29
19,COc1ccc2nccc([C@@H](O)CN3CCC(NCCOc4ccncc4)CC3)c2c1.O=C(O)C(=O)O,0
20,CCCCN1CCN(CCCNc2c3ccccc3nc3ccccc23)CC1.Cl,70
21,CC(CCc1ccccc1)NCC(O)c1cccc(C(F)(F)F)c1.Cl (configuration not stated),98
22,CN(C)CCn1c(N)c(-c2nc3ccccc3s2)c2nc(C#N)c(C#N)nc21,40
23,Cc1cccc(CN2CCCN(Cc3ccc(C(=O)Nc4ccc(Cl)cc4)cc3)CC2)c1.O=C(O)C(F)(F)F,17
24,COc1ccc(CCN(C)CCCOc2ccc(NC(=O)COc3cccc4sc5ccccc5c(=O)c34)cc2)cc1OC,90
25,Cc1ccc(Cn2cnc3cc(C(=O)Nc4ccc(-c5ccc(CN(C)C)cc5)cc4)ccc3c2=O)o1,12
